The values that follow come from PubChem BioAssay (NCI).

A short description of this assay: NCI Yeast Anticancer Drug Screen. Data for the mlh1 rad18 strain (AID 175). The following applies: S. cerevisiae mlh1 rad18 strain growth inhibition, stronger effect = higher value. Here is the method: Growth inhibition of yeast strains with defined genetic alterations is measured as a screen for potential anti-cancer activity. Selected strains with alterations in DNA damage repair or cell cycle control were exposed to compounds and growth inhibition was measured relative to vehicle treated controls. The strain used in this assay is mlh1 rad18

[1] abbreviates: at 5.0 µM (retest, dose inferred, filed as 0.5).
Where [2] appears, read: at 50.0 µM (retest, dose inferred, filed as 5.0).

Values joined by “and” are separate entries in the source; they are usually repeats but may differ in a detail not shown here. Identical values can stand only once. About 79,000 compounds went through this panel and 15% of them were active in at least one assay; those are over-represented in the sample as a whole. A structure can be active in one record and inactive in another. Active and inactive are the calls of the source. No stated cut-off is given here; in the data, active means growth inhibition above about 70%; inactive means the rest.

Consider `[C-]#[O+].[C-]#[O+].[Ir].[O-]c1ccc2ccccc2c1N=Nc1ccccc1`, for which the growth inhibition runs as follows: under setting [1], -18% (inactive); under setting [2], -18% (inactive); (at 50.0 µM) 69.5% (inactive).
As for `O=C1C(Br)=CC2(C=C1Br)CCNc1c(O)c3c4c(c12)=NCCC=4C=N3`, the growth inhibition by setting is: under setting [1], 25% (inactive); under setting [2], 75% (active); (at 50.0 µM) 57.5% (inactive).
For `O=c1c2ccccc2[se]n1-c1ccccc1`, in that order: -12% (inactive), 62% (inactive) and 86% (active).
In the same order, the values of `CC(O)([CH2][Hg][Cl])C(O)[CH2][Hg][Cl]` (stereo unspecified) are 99% (active), 99% (active) and 97.5% (active).
Consider `CCC[CH2][Sn]1([CH2]CCC)[O]Cc2nc(C)ccc2[O]1`, for which the growth inhibition was 40% (inactive) under setting [1], 96% (active) under setting [2] and 85.5% (active) (at 50.0 µM).
In the case of `FC1(F)C(Cl)=[C]([Hg][C]2=C(Cl)C(F)(F)C(F)(F)C(F)(F)C2(F)F)C(F)(F)C(F)(F)C1(F)F`, the growth inhibition was 57% (inactive) under setting [1], 99% (active) under setting [2] and 50.6% (inactive) (at 50.0 µM).
On to `CCc1cc2c(cc1-c1csc(C/C(N)=N/O)n1)C(C)(C)CCC2(C)C`, for which the growth inhibition reads like this: under setting [1], 60% (inactive); under setting [2], 94% (active); (at 50.0 µM) 90.3% (active).
For `[Br][Ni][Br].c1ccc(CN2CCN(Cc3ccccc3)CCN(Cc3ccccc3)CCN(Cc3ccccc3)CC2)cc1`, in that order: 3% (inactive), 92% (active) and 98.2% (active).
Turning to `C=Cc1ccccc1` (tested in a mixture with another compound), the growth inhibition under setting [1] was -1% (inactive); the growth inhibition under setting [2] was 1% (inactive); the growth inhibition (at 50.0 µM) is 12.4% (inactive) and 31.1% (inactive) and -6.6% (inactive).
For `NC(C(=O)O)c1ccccc1Cl` (stereo unspecified), the growth inhibition by setting is: under setting [1], -147% (inactive); under setting [2], -106% (inactive); (at 50.0 µM) 13.9% (inactive).
In the same order, the values of `CN(C)c1ccc(N=Cc2c([O-])ccc3ccccc23)cc1.[C-]#[O+].[C-]#[O+].[Ir]` are 9% (inactive), 9% (inactive) and 71.1% (active).
`ClCC[N+]12CC[N+](CCCl)(CC1)C2`: the growth inhibition is 47% (inactive) under setting [1] and 97% (active) under setting [2].
For `C/C(=N\O)c1ccc2ccc3ccccc3c2c1`, the growth inhibition was -113% (inactive) and 3% (inactive) under setting [1]; 75% (active) and 64% (inactive) under setting [2]; 96.2% (active) and 82.8% (active) (at 50.0 µM).
On to `N=P(c1ccccc1)(c1ccccc1)c1ccccc1` (tested in a mixture with another compound), for which the growth inhibition by setting is: under setting [1], 6% (inactive); under setting [2], 27% (inactive); (at 50.0 µM) 59.9% (inactive).
